In PubChem BioAssay (NCATS):
Where “and” joins values, the source holds several entries; their conditions need not be identical. Equal entries are not always repeated. Records with an inconclusive call do not appear. Calls of active or inactive are those of the source. Unless noted, calls come from the whole dose curve; as a rule, active = well fitted curve in the direction sought with a large enough effect; inconclusive = small, poorly fitted or top-dose-only effect, or another doubt; inactive = no such curve, though single readings can be large; an effect the other way counts as inactive or inconclusive.

Key:
[1] = target: Glucocorticoid receptor (Homo sapiens) (UniProt P04150); experiment: GR-EFC Redistribution (AID 451; calls by dose curve; note: potency is the fitted concentration of half-maximal effect); settings: CHO-K1 GR-EFC translocation, beta-gal luminescence, 2 h
Sequence of Glucocorticoid receptor (Homo sapiens) (P04150 whole entry, looked up, the tested form may be a part): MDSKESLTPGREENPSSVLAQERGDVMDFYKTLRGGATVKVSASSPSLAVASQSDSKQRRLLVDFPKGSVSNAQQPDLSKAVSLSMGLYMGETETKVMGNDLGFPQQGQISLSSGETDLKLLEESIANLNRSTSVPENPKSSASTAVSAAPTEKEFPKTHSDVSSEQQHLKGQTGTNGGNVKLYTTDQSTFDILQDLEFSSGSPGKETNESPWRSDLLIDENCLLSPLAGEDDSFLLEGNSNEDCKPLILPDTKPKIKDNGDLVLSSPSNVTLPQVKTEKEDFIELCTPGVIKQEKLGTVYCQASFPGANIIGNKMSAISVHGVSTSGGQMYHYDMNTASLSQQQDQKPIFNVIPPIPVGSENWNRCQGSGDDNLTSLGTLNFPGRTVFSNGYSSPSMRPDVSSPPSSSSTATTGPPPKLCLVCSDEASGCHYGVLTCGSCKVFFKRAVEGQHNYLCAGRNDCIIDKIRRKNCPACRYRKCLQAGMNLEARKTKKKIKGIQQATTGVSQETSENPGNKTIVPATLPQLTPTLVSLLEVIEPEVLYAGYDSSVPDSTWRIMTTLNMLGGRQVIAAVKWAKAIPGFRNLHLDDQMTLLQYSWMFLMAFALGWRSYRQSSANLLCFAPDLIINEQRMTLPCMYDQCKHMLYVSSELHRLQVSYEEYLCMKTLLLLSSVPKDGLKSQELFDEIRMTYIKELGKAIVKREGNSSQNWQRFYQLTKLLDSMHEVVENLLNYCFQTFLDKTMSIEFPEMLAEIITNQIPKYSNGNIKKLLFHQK
Outline: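 CHO-K1 cells stably expressing nuclear-localized β-gal enzyme acceptor and GR fused C-terminally to the enzyme donor fragment; ligand-driven nuclear translocation restores β-gal by complementation. Compounds titrated up to 46 uM final, 2 h at 37 °C; luminescence read.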

[2] = target: Mitogen-activated protein kinase 10 (Mus musculus) (UniProt Q61831); experiment: JNK3 AlphaScreen Assay (AID 530; active = well fitted curve in either direction with a large enough effect, not every such curve was filed as active;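 note: kinase came from lysate of stimulated human HepG2 cells; signal reports phosphorylation of biotinylated GST-cJun 1-79 at Ser73 with 10 µM ATP; % is set by controls: 0 for no effect and ±100 for the full control effect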); settings: JNK3 lysate, c-Jun phosphorylation; series mostly up to 57.1 µM
Outline: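 JNK3 came from HepG2 lysates pre-activated with IL-1beta and TNF-alpha and phosphorylated biotinylated GST-cJun (1-79) at 10 uM ATP, pH 7.6, room temperature. Compounds were titrated. AlphaScreen signal used anti-phospho-cJun (Ser73) antibody.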

[3] = Cell Viability - N2a (AID 540); settings: N2a mouse neuroblastoma cell viability; activity change, negative = cytotoxicity: at 92.2 µM (top of the series);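 note: plate controls were DMSO alone for no effect and tamoxifen control for full effect; nearly all actives have a fitted effect of over 45% in size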
Outline: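 Mouse neuroblastoma N2a cells (1500/well) were preincubated 5 hr at 37 °C, then exposed to compounds for 40 hr at 37 °C in complete medium. Viability was read as intracellular ATP by CellTiter-Glo luminescence; AC50 from Hill fits.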

[4] = Cell Viability - NIH 3T3 (AID 541); settings: NIH 3T3 cell viability, qHTS; activity change, negative = cytotoxicity: at 92.2 µM (top of the series);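 note: plate controls were DMSO alone for no effect and tamoxifen positive control for full effect; nearly all actives have a fitted effect of over 25% in size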
Outline: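 NIH 3T3 mouse embryo fibroblasts (1000 cells/well) were plated in complete medium and treated with compound for 40 hr at 37 °C. Viability was read as intracellular ATP by CellTiter-Glo luminescence; AC50 values came from Hill-equation fits of concentration-response data.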

[5] = Cell Viability - HUV-EC-C (AID 542); settings: HUV-EC-C endothelial cell viability, qHTS; series mostly up to 92.2 µM; note: % is set by controls: 0 for no effect and ±100 for the full control effect; nearly all actives have a fitted effect of over 35% in size
Outline: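 HUV-EC-C normal human vascular endothelial cells, 1000 cells/well, pre-incubated 5 hr at 37 °C, then exposed to compounds for 40 hr at 37 °C in complete medium. Viability measured as intracellular ATP by CellTiter-Glo luminescence; AC50 from Hill fits.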

[6] = Cell Viability - H-4-II-E (AID 543); settings: H-4-II-E rat hepatoma viability; series mostly up to 92.2 µM; note: % is set by controls: 0 for no effect and ±100 for the full control effect; nearly all actives have a fitted effect of over 35% in size
Outline: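 Rat hepatoma H-4-II-E cells (1500/well) were plated, incubated 5 hr at 37 °C, then exposed to compounds for 40 hr at 37 °C. Cellular ATP was read by CellTiter-Glo luminescence; AC50 came from Hill-equation fits of concentration-response data.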

[7] = Cell Viability - SH-SY5Y (AID 544); settings: SH-SY5Y neuroblastoma cell viability; viability change, negative = cytotoxic: at 92.2 µM (top of the series); note: nearly all actives have a fitted effect of over 55% in size
Outline: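 Human neuroblastoma SH-SY5Y cells (1500/well) in complete medium were exposed to compounds for 40 hr at 37 °C; intracellular ATP was then quantified by CellTiter-Glo luminescence after 20 min at room temperature. AC50 came from Hill-equation concentration-response fits.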

[8] = Cell Viability - Renal Proximal Tubule (AID 545); settings: renal proximal tubule cells viability, primary cells of rat origin; series mostly up to 91.7 µM; note: nearly all actives have a fitted effect of over 40% in size
Outline: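 Rat renal proximal tubule primary cells, 1000/well, exposed to compounds for 40 hr at 37 °C in complete medium; cellular ATP read by CellTiter-Glo luminescence. AC50 from concentration-response fitted with standard Hill equation.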

[9] = Cell Viability - Mesenchymal (AID 546); settings: mesenchymal cells viability, qHTS; series mostly up to 91.7 µM;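 note: cells exposed to compound for 40 hours before reading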
Outline: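 Normal human renal glomerulus-derived kidney mesenchymal cells, 1000 per well in complete medium, were treated with compounds for 40 hr at 37 °C. Viability was read as intracellular ATP by CellTiter-Glo luminescence; AC50 values came from Hill-equation fits of qHTS concentration-response data.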

[10] = target: 3',5'-cyclic-AMP phosphodiesterase 4B (Homo sapiens) (UniProt Q07343); experiment: qHTS Assay for Inhibitors of PDE-IV (AID 607; active = well fitted activation curve with a large enough effect in the main read-out, with a control signal flat, not every such curve was filed as active; note: % of control where 0% means no effect); settings: HEK293 ACTOne CNG channel cells, membrane potential fluorescence; series mostly up to 22.9 µM
Sequence of 3',5'-cyclic-AMP phosphodiesterase 4B (Homo sapiens) (Q07343 whole entry, looked up): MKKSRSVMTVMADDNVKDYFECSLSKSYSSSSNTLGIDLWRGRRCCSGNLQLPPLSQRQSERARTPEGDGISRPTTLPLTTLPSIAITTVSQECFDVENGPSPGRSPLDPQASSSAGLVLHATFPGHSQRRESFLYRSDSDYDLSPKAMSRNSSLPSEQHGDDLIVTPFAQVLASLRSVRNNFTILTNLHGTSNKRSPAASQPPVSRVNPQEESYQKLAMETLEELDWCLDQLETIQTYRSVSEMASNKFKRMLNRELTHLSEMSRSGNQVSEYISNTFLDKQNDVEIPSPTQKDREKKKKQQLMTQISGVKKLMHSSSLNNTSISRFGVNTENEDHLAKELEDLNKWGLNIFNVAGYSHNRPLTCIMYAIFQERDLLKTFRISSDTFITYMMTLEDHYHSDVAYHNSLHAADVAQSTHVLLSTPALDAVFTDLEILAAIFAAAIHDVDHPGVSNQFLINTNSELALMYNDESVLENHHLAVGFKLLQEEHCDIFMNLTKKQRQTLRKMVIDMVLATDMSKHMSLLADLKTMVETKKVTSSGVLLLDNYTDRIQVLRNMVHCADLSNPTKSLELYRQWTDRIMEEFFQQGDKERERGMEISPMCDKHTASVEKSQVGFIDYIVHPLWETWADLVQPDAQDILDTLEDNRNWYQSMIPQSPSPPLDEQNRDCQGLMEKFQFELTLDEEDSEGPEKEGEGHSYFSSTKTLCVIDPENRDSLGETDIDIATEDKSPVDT
Outline: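 ACTOne HEK293 cells carry a modified cAMP-gated CNG channel and express endogenous PDE4; plated 1000 cells/well, compounds up to 22.9 uM final. Membrane-potential dye fluorescence (ex 535/em 590) was read; parental cells received 10 uM forskolin + 100 uM RO 20-1724.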

[11] = Cellular Toxicity (caspase-3) HepG2 (AID 654); settings: HepG2 caspase-3 activation, luminescence, 0% = DMSO only, 100% = tamoxifen; series mostly up to 92.2 µM;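 note: cells exposed to compound for 16 hours before reading; 0% = DMSO alone and 100% = caspase signal from 100 µM tamoxifen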
Outline: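 HepG2 cells (1500/well) in complete medium were treated with compounds for 16 hr at 37 °C. Caspase-3/7 activity was then read as luminescence from peptide-aminoluciferin cleavage. AC50 came from Hill fits, normalized to DMSO and 100 uM tamoxifen.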

[12] = Cellular Toxicity (caspase-3) Jurkat (AID 655); settings: Jurkat caspase-3 activation, luminescence; series mostly up to 92.2 µM;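 note: cells exposed to compound for 16 h at 37 °C before reading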
Outline: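 Jurkat cells (5000/well) in complete medium exposed 16 h at 37 C; caspase-3/7 activity read by Caspase-Glo luminescence after 20 min at room temperature. Normalized to DMSO and 100 uM tamoxifen; AC50 from Hill fits.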

[13] = Cellular Toxicity (caspase-3) HUV-EC-C (AID 656); settings: HUV-EC-C cells, caspase-3 activation (apoptosis), vehicle = 0, 100 µM tamoxifen = 100%; series mostly up to 92.2 µM
Outline: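 HUV-EC-C cells (1000/well) in complete medium, compound-treated 16 h at 37 °C; caspase-3/7 activity read by Caspase-Glo 3/7 luminescence. Normalized to DMSO (basal) and 100 uM tamoxifen (100%); AC50 from Hill-equation concentration-response fits.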

[14] = Cellular Toxicity (caspase-3) SHSY5Y (AID 657); settings: SH-SY5Y caspase-3 activation, DMSO zero, 10 µM staurosporine = 100%; series mostly up to 91.7 µM
Outline: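 SH-SY5Y human neuroblastoma cells, 1500/well, exposed to compound for 16 hours at 37 °C in complete medium. Caspase-3/7 activity read by Caspase-Glo luminescence after 1 hr at room temperature, normalized to DMSO and 10 uM staurosporine; AC50 from Hill fit.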

[15] = Cellular Toxicity (caspase-3) BJ (AID 658); settings: BJ fibroblasts, luminescence, normalized: DMSO 0%, staurosporine 100%; series mostly up to 91.7 µM
Outline: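 Luminescent aminoluciferin-substrate cleavage reports caspase 3/7 activity in normal human BJ fibroblasts after 16 hr compound exposure at 37 °C. Normalized to DMSO (basal) and 10 uM staurosporine (100%); AC50 from Hill fit of concentration-response.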

[16] = Cellular Toxicity (caspase-3) Mesangial (AID 660); settings: mesangial cells, normalized: DMSO 0%, 100 µM tamoxifen 100%; series mostly up to 91.7 µM;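 note: cells exposed to compound for 16 h before the caspase read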
Outline: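 Human renal glomerular mesangial cells (1000/well) were treated with compounds for 16 h at 37 °C in complete medium, then caspase 3/7 activity was read by Caspase-Glo luminescence. Data were normalized to DMSO and 100 uM tamoxifen; AC50 from Hill fits.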

[17] = Cellular Toxicity (caspase-3) H-4-II-E (AID 663); settings: H-4-II-E rat hepatoma, scaled: DMSO 0%, 100 µM tamoxifen 100%; series mostly up to 92.2 µM;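 note: cells exposed to compound for 16 hr before readout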
Outline: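 Luminescence from caspase-cleaved aminoluciferin substrate, read 20 min after reagent addition, reports caspase 3/7 activation in rat H-4-II-E cells after 16 hr compound exposure. Normalized to DMSO (basal) and 100 uM tamoxifen (100%); AC50 from Hill fits.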

[18] = Cellular Toxicity (caspase-3) Hek293 (AID 664); settings: HEK293 caspase-3 activation; caspase-3 activation: at 92.2 µM (top of the series), DMSO = 0%, 100 µM tamoxifen = 100%;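 note: cells exposed to compound for 16 h at 37 °C before readout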
Outline: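 HEK293 cells were exposed to compounds in complete medium for 16 hr at 37 °C, then caspase-3/7 activity was read by Caspase-Glo 3/7 luminescence after 20 min at room temperature. Data normalized to DMSO and 100 uM tamoxifen; AC50 from Hill fits.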

[19] = Cellular Toxicity (caspase-3) N2a (AID 665); settings: N2a cells, luminescence, normalized: DMSO 0%, 10 µM staurosporine 100%; series mostly up to 92.2 µM;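 note: compound exposure lasted 16 h at 37 °C before readout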
Outline: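 Mouse N2a neuroblastoma cells (1500/well) were treated with compounds for 16 h at 37 °C, then caspase-3/7 activity was read by Caspase-Glo luminescence after 1 h at room temperature. Data were normalized to DMSO and 10 uM staurosporine; AC50 from Hill fits.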

[20] = target: Glucocorticoid receptor (Homo sapiens) (UniProt P04150); experiment: GR-GFP Redistribution (AID 450;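 active = compounds whose dose series gives a full or clear partial fitted curve of increased nuclear translocation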; note: potency is the fitted concentration of half-maximal effect); settings: U2OS GR-GFP nuclear translocation, laser cytometry, 2 h

Cn1c(=O)c2c(ncn2C)n(C)c1=O
inactive: Potency [1] > 46 µM | outcome [2] | activity change, negative = cytotoxicity [3] 4.95% | Potency [4] | outcome [5] | Potency [6] | Potency [7] | Potency [8] | outcome [9] | Potency [10] | outcome [11] | Potency [12] | outcome [13] | outcome [14] | outcome [15] | outcome [16] | outcome [17] | Potency [18] | outcome [19]

Nc1nc2c(ncn2COC(CO)CO)c(=O)[nH]1
inactive: Potency [1] > 46 µM and > 20.6 µM | outcome [2] | Potency [10]

CN1CCN(C2=Nc3cc(Cl)ccc3Nc3ccccc32)CC1
inactive: Potency [1] > 46 µM and > 20.6 µM | outcome [2] | Potency [10]

OCCN1CCN(CCCN2c3ccccc3Sc3ccc(C(F)(F)F)cc32)CC1
inactive: Potency [20] > 46 µM and > 20.6 µM | Potency [1] > 46 µM and > 20.6 µM | outcome [2] | Potency [10]

NC(=O)OCC(COC(N)=O)c1ccccc1
inactive: Potency [20] > 46 µM and > 20.6 µM | Potency [1] > 46 µM | outcome [2] | Potency [10]

NCCS(=O)(=O)O
inactive: Potency [1] > 46 µM | outcome [2] | activity change, negative = cytotoxicity [3] -1.66% | Potency [4] | outcome [5] | Potency [6] | Potency [7] | Potency [8] | outcome [9] | Potency [10] | outcome [11] | Potency [12] | outcome [13] | outcome [14] | outcome [15] | outcome [16] | outcome [17] | Potency [18] | outcome [19]

O=C1N(c2ccccc2)c2ccccc2C1(Cc1ccncc1)Cc1ccncc1
inactive: Potency [1] > 46 µM | outcome [2] | Potency [10]
